Assay outcomes (PubChem BioAssay)
Artemis endo inh: blocks endonuclease activity of human Artemis; Q96SD1; recombinant Artemis, quenched FAM hairpin cleavage fluorescence; AID 686954; actives 0.78% (n = 30,000); inhibition, % at 10 µM;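 active = at 10 µM dose, at least 30% inhibition, measured as corrected fluorescence normalized to stimulator and neutral control wells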
Target sequence (Q96SD1 whole entry, looked up): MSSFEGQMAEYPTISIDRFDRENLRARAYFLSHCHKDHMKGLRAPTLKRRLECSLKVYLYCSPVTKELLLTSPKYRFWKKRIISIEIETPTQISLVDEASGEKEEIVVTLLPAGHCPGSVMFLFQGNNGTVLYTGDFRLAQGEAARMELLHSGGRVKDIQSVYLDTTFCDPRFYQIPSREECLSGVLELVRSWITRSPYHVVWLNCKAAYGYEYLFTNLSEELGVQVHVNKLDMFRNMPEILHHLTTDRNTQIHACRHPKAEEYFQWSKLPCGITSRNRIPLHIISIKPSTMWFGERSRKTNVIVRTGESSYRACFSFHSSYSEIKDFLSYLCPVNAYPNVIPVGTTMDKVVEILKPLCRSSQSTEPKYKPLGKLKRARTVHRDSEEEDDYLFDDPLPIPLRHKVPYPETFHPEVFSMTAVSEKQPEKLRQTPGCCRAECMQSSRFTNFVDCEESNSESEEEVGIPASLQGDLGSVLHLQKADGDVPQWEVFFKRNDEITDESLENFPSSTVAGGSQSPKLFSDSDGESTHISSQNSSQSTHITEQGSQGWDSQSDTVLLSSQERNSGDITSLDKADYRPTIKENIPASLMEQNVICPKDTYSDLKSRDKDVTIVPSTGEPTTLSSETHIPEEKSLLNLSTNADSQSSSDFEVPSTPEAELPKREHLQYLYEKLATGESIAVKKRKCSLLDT
* hit, by the source's call. This excerpt belongs to a sample that is enriched for hits.

Screening c1ccc(CSc2nnc(-c3sccc3-n3cccc3)o2)cc1 returned Artemis endo inh 6.2.
For CCOc1cc2c(C#N)c(N3CCOCC3)nc(N)c2c(N)n1 the results were Artemis endo inh 29.0.
`Cc1[nH]n(-c2cccc(Cl)c2)c(=O)c1C=NC12CN3CN(CN(C3)C1)C2` gave Artemis endo inh 8.9.
`CCn1c(=O)c(C(=O)NCCCO)c(O)c2ccccc21` gave Artemis endo inh -6.7.
Screening CCC(CC)C(=O)NCCc1ccc(OC)cc1 returned Artemis endo inh 1.4.
O=C(CN1C(=O)NC2(CCCCCCC2)C1=O)NCc1ccc2c(c1)OCO2 was read as Artemis endo inh -6.0.
CCCCNS(=O)(=O)C1CCS(=O)(=O)C1 (centres undefined) was read as Artemis endo inh -7.7.
Screening C=C(C)Cn1c(-c2ccc(OC)cc2)nc2ccccc21 returned Artemis endo inh 1.5.
`O=S(=O)(/C=C/c1ccccc1)Nc1ccc2c(c1)OCO2` gave Artemis endo inh 3.2.
Cc1nn(Cc2c(Cl)cccc2Cl)c(C)c1NC(=O)c1cnn2c(C(F)F)cc(-c3ccccc3)nc12 was read as Artemis endo inh 25.0.
Screening COc1cccc(/C=N/NC(=O)CSc2nnc(C)n2-c2ccccc2)c1OC returned Artemis endo inh -9.7.
Screening COC(=O)c1c(C)cc(C)n2c1nc1ccccc12 returned Artemis endo inh -6.6.
`CCOC(=O)Nc1oc2ccccc2c(=O)c1CN1CCOCC1` gave Artemis endo inh 1.8.
CCCCCCn1cnc2c(c1=O)c1nc3ccccc3nc1n2Cc1cccs1 was read as Artemis endo inh 0.1.
Screening COC(=O)c1c(-c2ccc3ccccc3c2)csc1NC(=O)Cc1ccc(OC)c(OC)c1 returned Artemis endo inh 10.5.
For CC(C)(C)c1ccc(-c2nnc(SCCN3C(=O)c4ccccc4C3=O)o2)cc1 the results were Artemis endo inh 4.0.
CCC(=O)c1c[nH]c(C(=O)NCCCn2ccnc2)c1 was read as Artemis endo inh -2.0.
Screening CCOC(=O)C1=C(O)/C(=C/c2ccc(-c3ccccc3C(=O)O)o2)SC1=Nc1ccc(OC)cc1 returned Artemis endo inh 30.1*.
`O=C1NCN(c2ccccc2)C12CCN(c1nnnn1-c1ccccc1)CC2` gave Artemis endo inh 3.9.
For O=C(NC1CCCCCC1)C1CCCN(S(=O)(=O)c2cccs2)C1 (centres undefined) the results were Artemis endo inh 4.8.
Screening COc1ccc(C(=O)Nc2ccc(OCC(F)(F)C(F)F)c(C(F)(F)F)c2)cc1OC returned Artemis endo inh 9.7.
CCCSC(=O)N(CC)CC(=O)Nc1c(CC)cccc1CC was read as Artemis endo inh -13.3.
For Cc1cc(Cl)ccc1OCCCC(=O)NO the results were Artemis endo inh 63.1*.
Screening CCn1c(=O)c(C(=O)Nc2nc3ccccc3[nH]2)c(O)c2ccccc21 returned Artemis endo inh 50.0*.
CCOc1ccc(S(=O)(=O)NCc2ccc(F)cc2)c2cccnc12 was read as Artemis endo inh -1.3.
For CC1CC(c2ccccc2)n2nc(NC(=O)CCc3ccccc3)nc2N1 (centres undefined) the results were Artemis endo inh 0.3.
Screening C(=N\N1CCN(C2c3ccccc3-c3ccccc32)CC1)/c1ccccn1 returned Artemis endo inh 32.3*.
Cc1ccc(CCNc2ccccc2C)cn1 was read as Artemis endo inh -5.3.
Cc1ccc(NC(=O)CN2C(=O)S/C(=C\c3cccn3-c3cccc(C(=O)O)c3)C2=O)c(C)c1 was read as Artemis endo inh 32.0*.
COc1ccc(CCNC(=O)Cc2ccc(OCc3ccccc3)c(OC)c2[N+](=O)[O-])cc1OCc1ccccc1 was read as Artemis endo inh 12.0.
`c1ccc(-c2c(-c3ccccc3)n(Cc3ccco3)c3ncnc(NCCCn4ccnc4)c23)cc1` gave Artemis endo inh 44.1*.
`Nc1ccc(Oc2ccc3nc(-c4ccccc4)c(-c4ccc([N+](=O)[O-])cc4)nc3c2)cc1` gave Artemis endo inh 6.9.
O=C(/C=C/c1ccccc1)c1cc(Br)ccc(=O)c1O was read as Artemis endo inh 36.4*.
Screening O=C(CNC(=O)c1ccc(Oc2ccccc2)cc1)OC1CCCCC1=O (centres undefined) returned Artemis endo inh 3.4.
O=C(N/N=C/c1ccco1)c1cc(-c2ccc3ccccc3c2)n[nH]1 was read as Artemis endo inh 23.1.
Screening CCOC(=O)CSc1nnnn1-c1cc(OC)c(Cl)cc1OC returned Artemis endo inh -13.3.
`Cc1cc(/C=N/n2cnnc2)c(C)n1-c1ccc(OCc2ccc(Cl)cc2)cc1` gave Artemis endo inh 32.8*.
`CCOC(=O)c1cc(C(=O)OCC)c2cccc(C)n2c1=O` gave Artemis endo inh 3.3.
For Cc1cc(N2C(=O)C(O)=C(C(=O)c3ccc(C)o3)C2c2cccs2)no1 (centres undefined) the results were Artemis endo inh 15.8.
For Cc1nc2ccc(S(=O)(=O)NCC(=O)N3CCC(C)CC3)cc2s1 the results were Artemis endo inh 3.1.
For COc1ccc(-c2nc3ccccc3c(C(=O)Nc3ccc(S(=O)(=O)Nc4cc(C)on4)cc3)c2C)cc1 the results were Artemis endo inh 12.8.
